Results published in PubChem BioAssay AID1053119 (Broad Institute, 2014).
Entries with a potency or affinity are not part of this list. Inconclusive results are not listed. Calls of active or inactive are those of the source.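 How the source made its calls: active means signal loss from cell killing with fitted potency at or below twice the top valid dose; inconclusive means flat drop of 30 to 70%, or unreliable curve fit; inactive means opposite direction, flat within 30%, or weaker potency.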

test: A549 cell cytotoxicity, dose response, cytotoxicity control, cherry-picks, 26 µM top dose (AID 1053119); conditions: A549 viability, CellTiter-Glo ATP luminescence, 72 h; series mostly up to 26 µM

Row | SMILES | outcome
1 | C[C@@H]1CN([C@H](C)CO)C(=O)c2cc(-c3ccccc3)cnc2O[C@@H]1CN(C)C(=O)c1cccc(F)c1 | inactive
2 | COc1cccc(CN2CCN(C(=O)c3ccc(-c4ccccc4)cc3)CC2)c1OC | inactive
3 | C[C@@H]1CN([C@@H](C)CO)C(=O)c2cc(NC(=O)CCCN(C)C)ccc2O[C@@H]1CN(C)Cc1ccc(-c2ccccc2)cc1 | inactive
4 | CO[C@H]1CN(C)C(=O)c2ccc(NC(=O)Nc3cc(Cl)cc(Cl)c3)cc2OC[C@H](C)NC[C@@H]1C | inactive
5 | Cc1oc2ccc(O)cc2c1C(=O)c1ccc(Br)cc1 | inactive
6 | O=C(NCCS(=O)(=O)N1CCN(c2ccc(F)cc2)CC1)c1ccc(Br)o1 | inactive
7 | CC(C)(C)[S@@](=O)N1Cc2cc(C(=O)NCc3ccccc3F)nc(-c3cccc(-c4cncnc4)c3)c2[C@H]1CCO | inactive
8 | C=CCC[C@H](Cc1ccc(F)cc1)C(=O)OC[C@H](Cc1c[nH]c2ccccc12)NC(=O)[C@@H](CC=C)CC(=O)N[C@@H](CO)Cc1ccccc1 | inactive
9 | C[C@@H]1CN([C@@H](C)CO)C(=O)c2cc(-c3ccccc3)cnc2O[C@@H]1CN(C)C(=O)c1cccc(F)c1 | inactive
10 | COc1ccccc1CC(=O)OC(C)C(=O)Nc1ccc(S(=O)(=O)N2CCCCC2)cc1 (stereo not drawn) | inactive
11 | Cc1cc(C)n2ncc(C(=O)NCc3ccc(Cl)cc3)c2n1 | inactive
12 | Cc1ccc(N(CC(=O)NCc2ccco2)S(=O)(=O)c2ccccc2)cc1 | inactive
13 | CCCCOc1ccc(C(C)NC(=O)C2CCCN(S(=O)(=O)CCC)C2)cc1 (stereo not drawn) | inactive
14 | CCN(Cc1ccncc1)C(=O)c1ccc2c(c1)S(=O)(=O)c1ccccc1C2=O | inactive
15 | C[C@H](O)C#Cc1ccc2c(c1)O[C@H](CN(C)C)[C@H](C)CN([C@H](C)CO)S2(=O)=O | inactive
16 | COC(=O)C[C@@H]1CC[C@H]2[C@H](COc3ccc(NC(=O)Cc4cccs4)cc3C(=O)N2C)O1 | inactive
17 | O=C(Nc1ccccc1F)N1C[C@@H]2[C@H](c3ccccc31)[C@H](CO)N2C(=O)C1CC1 | inactive
18 | Cc1ccc(-c2nc3ncccc3o2)cc1NC(=O)c1ccco1 | inactive
19 | O=C(Nc1cc(Sc2nc3ccccc3s2)cc([N+](=O)[O-])c1)c1ccccc1F | inactive

Row | SMILES | outcome
20 | O=C(c1cccnc1)N1C[C@H]2[C@@H](c3ccccc31)[C@H](CO)N2CC1CCCC1 | inactive
21 | O=S(=O)(c1cccc(F)c1)N1CC[C@@H]2[C@H]1c1cc(-c3cccc(F)c3)ccc1N[C@@H]2CO | inactive
22 | COc1ccccc1CNc1nc(NCc2cnc(C)cn2)c2sccc2n1 | inactive
23 | c1ccc2[nH]c(SCc3cn4cccnc4n3)nc2c1 | inactive
24 | CCOc1ccccc1NC(=O)c1c(NC(=O)CCC(=O)O)sc2c1CCCCC2 | inactive
25 | C[C@@H]1CN([C@H](C)CO)C(=O)c2cc(NC(=O)C3CCCCC3)ccc2O[C@@H]1CN(C)Cc1ccc(-c2ccccc2)cc1 | inactive
26 | COc1cccc(-c2ccc3c(c2)[C@H]2[C@H](CCN2S(=O)(=O)c2cccc(OC)c2)[C@@H](CO)N3)c1 | inactive
27 | C[C@H]1CN([C@@H](C)CO)C(=O)c2cc(-c3ccccc3)cnc2O[C@H]1CN(C)C(=O)c1cccc(F)c1 | inactive
28 | COCC(=O)Nc1ccc2c(c1)C(=O)N(C)[C@H]1CC[C@@H](CC(=O)NCc3ccccc3Cl)O[C@H]1CO2 | inactive
29 | CCc1ccc(NC(=O)CSc2nnc(-c3ccco3)o2)cc1 | inactive
30 | CO[C@H]1CN(C)C(=O)c2cc(NC(=O)Nc3cc(Cl)cc(Cl)c3)ccc2OC[C@H](C)NC[C@@H]1C | inactive
31 | Nc1c(C(=O)NCc2ccco2)nnn1Cc1ccccc1 | inactive
32 | C[C@H]1CN([C@@H](C)CO)C(=O)c2cc(-c3ccccc3)cnc2O[C@@H]1CN(C)C(=O)c1cccc(F)c1 | inactive
33 | Fc1cnc(N2CCN(c3ccccc3)CC2)nc1N1CCN(c2ccccc2)CC1 | inactive
34 | Cc1cccc(NC(=O)c2ccc(S(=O)(=O)N3CCCCC3)cc2)n1 | inactive
35 | COCC(=O)Nc1ccc2c(c1)C(=O)N(C)[C@@H]1CC[C@H](CC(=O)NCc3ccccc3Cl)O[C@H]1CO2 | inactive
36 | C[C@H](CO)N1C[C@H](C)[C@@H](CN(C)C(=O)c2cccc(F)c2)Oc2ncc(-c3ccccc3)cc2C1=O | inactive
37 | COc1cccc(S(=O)(=O)N2CC[C@@H]3[C@H]2c2cc(-c4ccc(C#N)cc4)ccc2N[C@@H]3CO)c1 | inactive
38 | CO[C@H]1CN(C)C(=O)c2cc(NC(=O)Nc3ccc(Cl)c(Cl)c3)ccc2OC[C@@H](C)NC[C@H]1C | inactive
